IL-1B inflam inh – inhibitors of inflammasome signaling (IL-1 beta secretion); activity change, % at 57.5 µM; 4.7% of 360,000 active; THP-1 LPS/ATP IL-1B secretion, AlphaLISA, 16 h; hits give low values; in the data active = activity change below about -50%; inconclusive = mostly about -30% to -49%
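Secreted IL-1B measured by AlphaLISA bead assay after 16 h compound exposure of THP-1 cells; compounds (final up to 57.5 uM) added 1 h before LPS (250 ng/mL) and ATP (1.25 mM) stimulation; lower signal means less secretion.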
DT40 TDP1 CPT – DT40-hTDP1 cell growth loss with CPT; Potency, µM (series often up to 46.2 µM), for the others: at the highest dose activity change, negative = growth inhibition, hits mostly inhibitors; AID 686979; chicken DT40 Tdp1-/-;hTDP1 cells + 20 nM CPT, ATP luminescence, 48 h; 12% of 420,000 active; note: potency is the fitted concentration of half-maximal effect; nearly all actives have a fitted effect of over 55% in size
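Chicken DT40 Tdp1-/- cells complemented with human TDP1, 400 cells/well, exposed to compounds plus 20 nM camptothecin for at least 48 h at 37 C; viability read as ATP content by CellTiter-Glo luminescence.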
HT1080 IDH1KD tx – kills HT-1080 cells with IDH1 knockdown; HT-1080 IDH1 knockdown viability, ATP luminescence, 48 h; Potency, µM (doses to about 46.1 µM), for the others: at the highest dose activity, negative = toxicity, actives largely listed as cytotoxic; 2% of 360,000 active; AID 686971;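 note: potency is the fitted concentration of half-maximal effect; 0% = DMSO wells and -100% = cell-free medium wells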
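Knockdown cells (IDH1KD HT-1080) received compounds 2 h after plating at 750 cells/well and were kept 48 h at 37 °C in 5% FBS RPMI. A CellTiter-Glo luminescence read gave % activity for curve fitting.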
HT1080-NT tox – kills 2HG-producing HT-1080-NT fibrosarcoma cells | HT-1080-NT fibrosarcoma viability, CellTiter-Glo ATP luminescence, 48 h | Potency, µM (top dose mostly 46.1 µM), for the others: at the top dose activity, negative = less viability, usual class: cytotoxic | 1.6% of 360,000 active | AID 686970;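 note: NT is the 2HG producing partner of a matched IDH1 knockdown line; potency is the fitted concentration of half-maximal effect; 0% = DMSO-treated cells and -100% = media-only wells without cells; nearly all actives have a fitted effect of over 55% in size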
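Viability by CellTiter-Glo luminescence after 48 h compound exposure at 37C of HT-1080-NT cells (750/well, RPMI, 5% FBS). % activity scaled between DMSO wells and medium-only wells, then curve-fitted and categorized by curve class.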
TDP1 cell noCPT – qHTS for Inhibitors of human tyrosyl-DNA phosphodiesterase 1 (TDP1): qHTS in cells in absence of CPT | Potency, µM (doses to about 46.2 µM), for inactives: top-dose activity change, negative = growth inhibition, actives largely listed as inhibitors | DT40 Tdp1-/- hTDP1 cells, no CPT, ATP luminescence, 48 h | 15% of 420,000 active; note: potency is the fitted concentration of half-maximal effect; nearly all actives have a fitted effect of over 55% in size
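Luminescent ATP content (CellTiter-Glo) served as the growth readout. Knockout chicken DT40 cells expressing human TDP1 were exposed to compounds without camptothecin for a minimum 48 hr at 37 °C.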
uPA generation – blocks generation of uPA at the cell surface; cell surface uPA generation assay, qHTS; Potency, µM (series often up to 38.3 µM), for inactives: top-dose activity change, negative = inhibition, most hits filed as inhibitors; 0.31% of 330,000 active; AID 540303; active = well fitted inhibition curve with a large enough effect; inconclusive = small, poorly fitted or top-dose-only effect; inactive = no such curve, though single readings can be large or run the other way; tested in mouse RAW 264.7 cells; note: potency is the fitted concentration of half-maximal effect; nearly all actives have a fitted effect of over 55% in size
* = called active by the depositor; ? = inconclusive; / = no result shown; ! = not active in a repeat; [ ] = remark or other dose. Compounds with a hit are over-represented: about 19% of the library has one in this group of screens. Unless noted, calls come from the whole dose curve; as a rule, active = well fitted curve in the direction sought with a large enough effect; inconclusive = small, poorly fitted or top-dose-only effect, or another doubt; inactive = no such curve, though single readings can be large; an effect the other way counts as inactive or inconclusive. Unless noted, % is set by controls: 0 for no effect and ±100 for the full control effect.

SMILES	IL-1B inflam inh	DT40 TDP1 CPT	HT1080 IDH1KD tx	HT1080-NT tox	TDP1 cell noCPT	uPA generation
O=C(NCCn1cc(SCc2ccc(F)cc2)c2ccccc21)c1c(F)cccc1F	-61*	?	-13%	?	?	10µM*
COc1ccc(S(=O)(=O)N(C)C[C@H]2Oc3ccc(NS(=O)(=O)c4cn(C)cn4)cc3C(=O)N([C@H](C)CO)C[C@@H]2C)cc1	0	-6%	19%	14%	-13%	18%
Cn1cnc(C(=O)N2CCc3ccccc3C2)c1C(=O)N1CCc2ccccc2C1	27	?	5%	?	?	-3%
COc1ccccc1CN1CCCC2(CCN(S(C)(=O)=O)CC2)C1	/	12%	/	/	-6%	/
O=C(Cc1csc(-c2ccccc2)n1)NCC(=O)Nc1ccc(F)c(F)c1F	1	-4%	-5%	-5%	-9%	-1%
O=C(OCn1ncc(Cl)c(Cl)c1=O)c1ccc(C(F)(F)F)cc1	-99*	2.9µM*	?	?	5.8µM*	-11%
COc1ccc(N2CCN(C(=S)Nc3ccccc3)CC2)cc1	-5	-15%	-3%	-18%	-16%	1%
CC1(c2ccc3c(c2)OCCO3)NC(=O)N(CC(=O)Nc2ccccc2SCC#N)C1=O (centres undefined)	31	12%	11%	6%[9.24 µM]	13%	16%
CCC(CC)c1nnc(NC(=O)C2=NNC(=O)CC2)s1	15	4%	14%	2%	-17%	0%
COc1ccccc1/C=N/NC(=O)C(=O)Nc1ccccc1OC(F)(F)C(F)F	-2	?	10%	9%	?	2%
COc1cccc(NC(=O)C2(C)CCN2Cc2cccc(OC)c2F)c1 (centres undefined)	-17	?	?	-18%	21µM*	/
Cc1cc(OCC(=O)Nc2ccncc2)ccc1Cl	-6	?	-10%	-12%	?	-1%
O=S(=O)(c1ccc(NC(=S)NC23CC4CC(CC(C4)C2)C3)cc1)N1CCCCC1	-3	?	2%	0%	21µM*	/
Cc1ccc(CS(=O)(=O)c2nc3c(c(N(C)C)n2)CCCC3)cc1	-79*	14%	-21%	-11%	-6%	/
OC(CNCCNc1ncccc1C(F)(F)F)COc1ccc(F)cc1 (centres undefined)	-82*	-27%	?	-26%	?	-10%
CCOc1ccc(CCNC(=O)c2cc3sccc3n2CC)cc1OCC	-24	5.2µM*	-1%	-9%	5.8µM*	-2%
O=C(COC(=O)c1nc(Cl)ccc1Cl)NNC(=O)c1cccs1	15	1%	0%	1%	3%	13%
CCOC(=O)/C=C/C(=O)Nc1ccc(S(=O)(=O)N(C)c2ccccc2)cc1	-110*	1.8µM*	21µM*	?	?	-11%
Cc1ccc(SCC(=O)Nc2ccc3oc(-c4cccc(Cl)c4)nc3c2)cc1	/	?	/	/	21µM*	/
COc1ccc(N2CCN(CCCNC(=O)c3cc(Nc4ccccc4OC)nc4ccccc34)CC2)cc1	/	23µM*	/	/	?	/
COc1ccc(C#Cc2cnc3c(c2)C(=O)N([C@H](C)CO)C[C@@H](C)[C@H](CN(C)C(=O)CN(C)C)O3)cc1	0	-17%	-1%	-4%	-26%	/
COc1ccc(NC(=O)C2CCCN(C(=O)Nc3ccc(F)cc3)C2)cc1OC (centres undefined)	8	6%	-1%	-9%	-10%	-1%
CC(C)OCCCNC(=O)c1ccc2c(=O)n(CCc3ccccc3)c(=O)[nH]c2c1	/	-2%	/	/	-18%	/
COc1ccc(-n2c(-c3ccc(Br)cc3)c[n+]3c2SC(C)C3)cc1 (centres undefined)	-97*	1.6µM*	?	?	1.2µM*	-7%
CCOC(=O)C1(C)NC(c2ccco2)C2C(=O)N(CC)C(=O)C21 (centres undefined)	7	-22%	10%	-1%	5%	-4%
SMILES	IL-1B inflam inh	DT40 TDP1 CPT	HT1080 IDH1KD tx	HT1080-NT tox	TDP1 cell noCPT	uPA generation
O=C(CCC1N=C2c3ccccc3N=C(SCc3ccc(Cl)cc3)N2C1=O)N1CCN(c2ccccc2)CC1 (centres undefined)	/	16µM*	/	/	21µM*	/
Cc1ccc(C(=O)NCCc2cc3ccc(C)c(C)c3[nH]c2=O)cc1[N+](=O)[O-]	-17	10µM*	-6%	5%	?	-2%
Cc1ccc(Cl)cc1N1CCN(C(=O)c2cc(S(=O)(=O)N3CCCCC3)cn2C)CC1	/	13µM*	/	/	21µM*	/
CCC(Sc1nncn1C)C(=O)Nc1nnc(-c2ccccc2Cl)s1 (centres undefined)	-6	-29%	6%	20%	10%	-20%
CCC(C)Nc1nc(-c2c[nH]c3ccccc23)cs1 (centres undefined)	-82*	-28%	?	?	?	0%
Cc1ccc(NS(=O)(=O)c2ccc(-c3cc(C)no3)cc2)c(C)c1	/	4.6µM*	/	/	5.8µM*	/
CCOC(=O)/C(=C/C=C1\Sc2cc(C)c(C)cc2N1CC)C(C)=O	-92*	4.6µM*	-5%	-8%	2.3µM*	-8%
CCCCNC(=O)[C@@H]1CC=C[C@@H]2CCN(Cc3ccccc3)C(=O)[C@@H]21	/	-64%	/	/	-62%	/
CCn1c2ccccc2c2cc(CN3CCN(S(C)(=O)=O)CC3)ccc21	-9	15µM*	-21%	-5%	16µM*	1%
C=CCn1ccc(=O)nc1SC	-1	-24%	4%	1%	-7%	-7%
Cc1ccc(CCNC(=O)c2cc3c(-c4ccccc4F)nn(C)c3s2)cc1	/	-25%	/	/	?	/
Cc1ccccc1OCC(=O)Nc1ccc2[nH]c(=O)sc2c1	/	?	/	/	16µM*	/
COc1ccccc1-c1noc(-c2ccncc2)n1	-15	-3%	-12%	-12%	-19%	1%
O=C1C(c2ccc(F)cc2)N(CCc2ccccc2)C(=O)CN1C1CCCCCC1 (centres undefined)	/	?	/	/	13µM*	/
O=C(c1ccc2c(c1)OCO2)C1CCCN(Cc2cccn2-c2cccnc2)C1 (centres undefined)	?	23µM*	-23%	-14%	15µM*	11%
CCOc1ccc(S(=O)(=O)N2CCC(C(=O)NCc3ccncc3)CC2)cc1Cl	-16	-22%	-1%	1%	-19%	-3%
O=C(CSc1nnnn1C1CCCCC1)Nc1nc2c(s1)CCCC2	13	15µM*	0%	0%	21µM*	3%
COc1ccc(CCNc2nc(N3CCCCC3)nc(N3CCCCC3)n2)cc1OC	-17	?	?	?	23µM*	4%
